Measurements as given in PubChem BioAssay.
Active and inactive are the calls of the source. Unless noted, how the calls were made is not given here.

Key:
[1] = HepG2 liver cancer cell viability effects, profiling panel, resazurin fluorescence, 24 h, PK04 Diversity Set (AID 1172); conditions: higher = more signal
[2] = basal S. cerevisiae growth modulation, no modifier, primary screen, OD600, strain BY4716, 24 h, basal condition (AID 1173); conditions: OD600, 24 h, higher = more signal, called active from +8 up or from −8 down
[3] = MM1S myeloma cell viability, profiling panel, resazurin fluorescence, basal, 24 h, PK04 Diversity Set (AID 1174); conditions: higher = more signal, called active from +8 up or from −8 down;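 further: MM1S multiple myeloma cell line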
[4] = molecular target: Dihydroorotate dehydrogenase (quinone), mitochondrial (Plasmodium falciparum (isolate 3D7)) (UniProt Q08210); assay: PfDHODH enzyme inhibitors, primary screen, biochemical, C-terminal His tag, absorbance 600 nm (AID 1175); conditions: DCIP absorbance 600 nm, higher = more signal, called active from +8 up or from −8 down;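 further: recombinant parasite enzyme with a five histidine tag at its C terminus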
Dihydroorotate dehydrogenase (quinone), mitochondrial (Plasmodium falciparum (isolate 3D7)), sequence (Q08210 whole entry, looked up): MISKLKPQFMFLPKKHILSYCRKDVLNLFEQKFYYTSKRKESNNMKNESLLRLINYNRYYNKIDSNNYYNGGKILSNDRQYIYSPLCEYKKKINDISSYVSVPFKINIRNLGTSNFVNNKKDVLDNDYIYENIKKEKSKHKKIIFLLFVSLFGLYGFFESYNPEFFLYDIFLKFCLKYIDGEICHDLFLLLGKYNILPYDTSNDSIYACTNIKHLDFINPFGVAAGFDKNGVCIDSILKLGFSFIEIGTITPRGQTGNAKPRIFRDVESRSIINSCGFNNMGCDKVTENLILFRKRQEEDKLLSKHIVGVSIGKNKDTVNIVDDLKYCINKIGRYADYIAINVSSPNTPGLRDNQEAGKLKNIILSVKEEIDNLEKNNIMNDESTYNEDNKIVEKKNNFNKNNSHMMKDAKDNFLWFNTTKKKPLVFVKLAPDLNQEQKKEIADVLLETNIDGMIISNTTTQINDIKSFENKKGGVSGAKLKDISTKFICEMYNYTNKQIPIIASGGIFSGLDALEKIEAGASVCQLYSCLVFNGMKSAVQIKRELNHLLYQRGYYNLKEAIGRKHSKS

[5] = P. aeruginosa biofilm formation inhibitors, primary screen, strain PAO1, LB-PBS medium, absorbance 600 nm (AID 1176); conditions: P. aeruginosa PAO1 growth/biofilm, A600, 12 h; higher = more signal
[6] = S. cerevisiae RM11-1a growth modifiers, primary screen, strain RM11-1a, OD600, basal, 24 h (AID 1177); conditions: OD600, 24 h, higher = more signal, called active from +8 up or from −8 down;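 further: cultures grown under basal conditions with no added stressor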
[7] = E. coli acrAB mutant growth effects, primary screen, E. coli filamentation inducers, strain DRC39, OD650, 24 h (AID 1178); conditions: higher = more signal, called active from +8 up or from −8 down;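 further: growth measured as culture turbidity by optical density at 650 nm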
[8] = E. coli acrAB mutant growth effects, primary screen, E. coli filamentation inducers, strain DRC39, OD650, 48 h (AID 1179);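 further: screen aims at cell division blockers that make cells filament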; conditions: E. coli DRC39 delta-acrAB growth, higher = more signal, called active from +8 up or from −8 down
[9] = RPMI8226 myeloma cell viability, profiling panel, resazurin fluorescence, basal, 24 h, PK04 Diversity Set (AID 1180); conditions: higher = more signal;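 further: RPMI8826 multiple myeloma cell line at 5000 cells per well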
[10] = molecular target: E3 ubiquitin-protein ligase XIAP (Homo sapiens) (UniProt P98170); assay: XIAP binders, primary screen, biophysical, small-molecule microarray, fluorescence 635 nm (AID 1181); conditions: small-molecule microarray binding, higher = more signal;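 further: score merges 667 nm emission and signal to noise over triplicate slides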
E3 ubiquitin-protein ligase XIAP (Homo sapiens), sequence (P98170 whole entry, looked up): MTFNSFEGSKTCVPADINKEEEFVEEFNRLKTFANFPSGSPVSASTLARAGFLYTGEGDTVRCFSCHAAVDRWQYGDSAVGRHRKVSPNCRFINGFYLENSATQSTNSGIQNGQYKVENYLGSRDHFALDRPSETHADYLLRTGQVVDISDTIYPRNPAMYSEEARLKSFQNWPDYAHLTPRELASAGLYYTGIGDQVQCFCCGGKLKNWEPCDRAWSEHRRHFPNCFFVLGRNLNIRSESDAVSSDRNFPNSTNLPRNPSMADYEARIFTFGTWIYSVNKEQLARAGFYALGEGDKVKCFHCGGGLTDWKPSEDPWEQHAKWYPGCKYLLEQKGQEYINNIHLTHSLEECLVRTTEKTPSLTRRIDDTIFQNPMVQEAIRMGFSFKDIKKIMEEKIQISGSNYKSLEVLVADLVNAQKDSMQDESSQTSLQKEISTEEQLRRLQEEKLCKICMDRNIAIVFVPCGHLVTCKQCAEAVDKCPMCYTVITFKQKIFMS

[11] = test system: XIP peptide (Xip251-270) binding; assay: small-molecule binders of XIP peptide, primary screen, biochemical, small-molecule microarray, fluorescence 635/667 nm, 0.1 µg/mL protein (AID 1182); conditions: fluorescent protein binding, 635 nm, higher = more signal, called active from +8 up or from −8 down
XIP peptide (Xip251-270) = assay: small-molecule binders of XIP peptide, primary screen, biochemical, small-molecule microarray, fluorescence 635/667 nm, 0.5 µg/mL protein (AID 1183); conditions: small-molecule microarray binding, fluorescence 635 nm; higher = more signal
[12] = Plasmodium falciparum growth inhibition, primary screen, strain 3D7, DAPI fluorescence, 100 nL (AID 1184);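 further: parasites grown inside human red blood cells in medium with human serum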; conditions: P. falciparum 3D7 growth, 3 d, higher = more signal
[13] = molecular target: Homeobox protein Hox-A13 (Mus musculus) (UniProt Q62424); assay: inhibitors of HoxA13-DNA binding, primary screen, biochemical, fluorescence polarization, labeled oligonucleotide (AID 1185); conditions: 15 min, higher = more signal, called active from +8 up or from −8 down
Homeobox protein Hox-A13 (Mus musculus), sequence (Q62424 whole entry, looked up): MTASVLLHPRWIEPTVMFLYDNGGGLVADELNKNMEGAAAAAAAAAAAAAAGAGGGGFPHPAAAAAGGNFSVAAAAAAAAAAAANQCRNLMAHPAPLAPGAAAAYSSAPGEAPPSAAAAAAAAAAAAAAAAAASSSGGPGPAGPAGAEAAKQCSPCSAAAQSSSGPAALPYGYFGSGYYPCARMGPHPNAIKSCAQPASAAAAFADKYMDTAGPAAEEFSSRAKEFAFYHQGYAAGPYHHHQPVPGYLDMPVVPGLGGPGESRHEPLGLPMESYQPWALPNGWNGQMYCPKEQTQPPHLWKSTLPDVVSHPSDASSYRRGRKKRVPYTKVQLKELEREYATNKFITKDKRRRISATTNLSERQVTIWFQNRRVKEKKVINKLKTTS

[14] = inhibitors of hydroxyurea-induced Chk1 phosphorylation, primary screen, imaging, HeLa, phospho-Chk1 antibody, percent positive cells (AID 1186); conditions: hydroxyurea-induced phospho-Chk1 immunofluorescence imaging, higher = more signal
[15] = inhibitors of hydroxyurea-induced Chk1 phosphorylation, primary screen, imaging, HeLa, phospho-Chk1 nuclear intensity (AID 1187); conditions: hydroxyurea-induced phospho-Chk1 immunofluorescence imaging, higher = more signal

Compound	z-score [1]	z-score [2]	z-score [3]	composite z-score [4]	z-score [5]	z-score [6]	z-score [7]	z-score [8]	z-score [9]	composite z-score [10]	composite z-score [11]	composite z-score (XIP peptide (Xip251-270))	z-score [12]	z-score [13]	z-score [14]	z-score [15]
C=CCOC(=O)[C@@H]1[C@H]2C(=O)O[C@H](c3ccccc3)[C@H](c3ccccc3)N2[C@H](c2ccc(OCCOC(=O)[C@@H]3C[C@@H]4C(=O)N5CCC[C@H]5C(=O)N4[C@@H]3c3ccc(O)cc3)cc2)[C@@]12C(=O)Nc1ccc(I)cc12	0.339	0.155 (inactive)	-0.446 (inactive)	-0.326 (inactive)	2.65 (inactive)	-0.468 (inactive)	0.65 (inactive)	1.72 (inactive)	1.28	-0.059	0.393 (inactive)	0.533	-1.85	1.38 (inactive)	-0.946 (inactive)	-0.3 (inactive)
COc1ccc(CCN2C(=O)[C@@]3(c4ccc([N+](=O)[O-])cc4)CC(=O)N(C4CCCCC4)[C@@H]3c3ccc(CO)cc32)cc1	-0.356	1.37 (inactive)	-0.672 (inactive)	-25.9 (active)	0.944 (inactive)	-0.582 (inactive)	-0.0051 (inactive)	-0.0209 (inactive)	-0.749	-0.167	1.23 (inactive)	0.311	0.706	-0.544 (inactive)	0.135 (inactive)	-0.0588 (inactive)
C=CCOC(=O)[C@@H]1[C@H]2C(=O)O[C@H](c3ccccc3)[C@H](c3ccccc3)N2[C@H](c2ccc(OCCOC(=O)[C@@H]3C[C@@H]4C(=O)N[C@@H](CCCCN(C)C)C(=O)N4[C@@H]3c3ccc(O)cc3)cc2)[C@@]12C(=O)Nc1ccc(I)cc12	0.883	-0.955 (inactive)	-0.078 (inactive)	-0.262 (inactive)	0.531 (inactive)	1.65 (inactive)	-0.821 (inactive)	0.0885 (inactive)	-0.153	-0.157	1.45 (inactive)	0.783	-0.369	5.96 (inactive)	-0.0333 (inactive)	0.121 (inactive)
O=C1NC(=O)C2C1C=CC(C(O)c1ccccc1)N2Nc1ccc(Cl)cc1Cl (centres undefined)	-2.45	-17.3 (active)	-1.62 (inactive)	-0.782 (inactive)	1.43 (inactive)	-15.4 (active)	0.047 (inactive)	-0.224 (inactive)	-1.55	0.54	-0.0839 (inactive)	0.812	0.416	-5.54 (inactive)	-0.346 (inactive)	-0.621 (inactive)
COCCOC(=O)N1C(=O)[C@@]2(c3cc(C#CCNC(N)=O)ccc31)[C@H](C(=O)NC[C@H](O)c1ccccc1)[C@H]1C(=O)O[C@H](c3ccccc3)[C@H](c3ccccc3)N1[C@@H]2c1ccccc1OCCO	-0.577	1.39 (inactive)	0.796 (inactive)	0.272 (inactive)	2.62 (inactive)	1.97 (inactive)	1.01 (inactive)	1.1 (inactive)	0.952	0.108	0.0808 (inactive)	0.689	-0.411	-1.65 (inactive)	0.0441 (inactive)	0.0861 (inactive)
CCOC(=O)C1=CCC(c2ccc(C)cc2)N(S(=O)(=O)c2ccc(C)cc2)C1 (centres undefined)	0.28	1.94 (inactive)	-0.714 (inactive)	-0.526 (inactive)	0.173 (inactive)	1.03 (inactive)	-0.764 (inactive)	-0.56 (inactive)	-1.63	0.128	0.34 (inactive)	0.46	-1.65	-2.32 (inactive)	0.283 (inactive)	0.449 (inactive)
Cc1ccc(C(C)CC(O)C2C=CC3C(=O)N(C)C(=O)C3N2NC(=O)OC(C)(C)C)o1 (centres undefined)	-0.427	-0.626 (inactive)	-0.076 (inactive)	-0.166 (inactive)	0.434 (inactive)	0.66 (inactive)	-0.107 (inactive)	-0.354 (inactive)	0.0437	0.12	3.24 (inactive)	0.709	0.556	-3.33 (inactive)	-0.158 (inactive)	-0.168 (inactive)
CC(C)c1ccc(NN2C(C(O)C(c3ccccc3)c3ccccc3)C=CC3C(=O)N(c4ccccc4)C(=O)C32)cc1 (centres undefined)	-1.49	-0.141 (inactive)	-1.35 (inactive)	0.704 (inactive)	0.642 (inactive)	1.17 (inactive)	-1.39 (inactive)	-1.47 (inactive)	-0.912	-0.0525	0.234 (inactive)	0.739	-0.536	-2.67 (inactive)	0.286 (inactive)	0.207 (inactive)
C=CC[C@]12N=C(c3ccc(OCCCO)cc3)O[C@H]1c1ccccc1N(Cc1ccccc1)C2=O	-0.882	0.143 (inactive)	-3.28 (inactive)	0.648 (inactive)	0.603 (inactive)	0.492 (inactive)	-0.0819 (inactive)	0.328 (inactive)	-2.3	-0.122	0.0479 (inactive)	0.586	-2.17	0.196 (inactive)	-0.241 (inactive)	-0.197 (inactive)
